Test results: PubChem BioAssay (NCATS)
“And” between values parts separate entries of the source, which are not always exact repeats. Equal values may be shown once. Records with an inconclusive call do not appear. Unmarked numbers belong to inactive results. The source made the active and inactive calls. The call rests on the fitted dose curve; in most records, active means well fitted cell-killing curve with a large enough effect; inconclusive means small, poorly fitted or top-dose-only effect; inactive means flat fitted curve, though single readings scatter.

Experiment: qHTS of pediatric cancer cell lines to identify multiple opportunities for drug repurposing: Primary screen for DAOY cells (AID 1347090); further: nearly all actives have a fitted effect of over 55% in size
Settings: DAOY medulloblastoma viability, CellTiter-Glo luminescence, 48 h; series mostly up to 46 µM; activity change, negative = cytotoxic: at the top concentration
From the text: Drug repurposing or repositioning has been offered as a strategy for drug development in oncology programs. This approach has special potential for childhood cancers and other rare or orphan diseases, where the expected return on new drug development has been a disincentive to pharmaceuticals.
In this project we exploit the poly-pharmacology of drugs to discover new indications via phenotypic screening of a panel of 19 well-characterized cell lines derived from solid tumors seen in children and adolescents. The goal is to identify approved drugs with previously unrecognized anticancer properties that has the potential to reveal new mechanisms and biological processes involved in carcinogenesis or drug resistance. We employed a titration-based paradigm (quantitative high-throughput screening or qHTS), where all compounds were tested at multiple concentrations for their effect on cell viability. Concentration-response curves (CRCs) were derived directly from the primary screen, and both potency and efficacy values were used to identify compounds with robust bioactivity profiles. We screened the NIH Chemical Genomics Center (NCGC) Pharmaceutical Collection (NPC) and Mechanism Interrogation Plate (MIPE) small molecule collections of approved and investigational compounds against these cell lines; and measured metabolically active cells after 48 hours of compound treatment as a proxy for cell viability.
Assay Submitter: Nathalia J. Martinez, National Center for Advancing Translational Sciences, National Institutes of Health, Rockville, MD, USA; email: natalia.martinez@nih.gov
[1] Shen, M et al. Quantitative high-throughput phenotypic screening of pediatric cancer cell lines identifies multiple opportunities for drug repurposing. Oncotarget 2017 Dec 19;9(4):4758-4772. PMID 29435139.
The cells were obtained from University of North Carolina (UNC), Pediatric Preclinical Testing Program (PPT), and Coriell Institute (CI).
qHTS cell viability assay:
Cells were assayed in growth media at a density of 500-1,000 cells/well. Five microliters of cells were dispensed into 1,536-well, white, solid-bottom, TC-treated plates (Greiner Bio One) using a multidrop dispenser and incubated at 37 degrees C, 5% CO2, under a humidified atmosphere for 5 hours. Twenty-three nanoliters of compounds and controls (neutral control DMSO or positive control bortezomib at final concentration of 2.3 µM) were subsequently transferred by Kalypsys pintool. For primary screens, the MIPE collection was tested at 11-point dilutions (final concentrations range from 0.78 nM to 46 µM) and the NPC collection at 8-point dilutions (final concentrations range from 0.59 nM to 46 µM). Compounds tested in follow-up screens were assayed at 11-point dilutions. Cells were incubated for 48 hours, followed by addition of 3 uL of CellTiter-Glo (Promega). After a 15 min incubation at room temperature, samples were analyzed for luminescence intensity using a ViewLux High-throughput CCD imager equipped with clear filters.
Potency means the concentration at half of the fitted maximal effect.

Row | SMILES | activity change, negative = cytotoxic | Potency
1 | CN(C)CCC(c1ccccc1)c1ccccn1 (stereo not given) | 11.8% | –
2 | C[N+]1(C)[C@@H]2CC(OC(=O)[C@H](CO)c3ccccc3)C[C@H]1[C@H]1O[C@@H]12 (stereo not given in full) | 8.43% | –
3 | c1ccc2c(Cc3c[nH]c4ccccc34)c[nH]c2c1 | – | 3.72 µM (active)
4 | CCN(CC)CCNC(=O)c1ccc(N)cc1 | 8.18% | –
5 | CC(C)(C(=O)NCC(F)(F)C(F)(F)F)C(=O)N[C@@H]1C(=O)Nc2ccccc2-c2ccccc21 | – | 18.7 µM (active)
6 | CC#CCn1c(N2CCC[C@@H](N)C2)nc2c1c(=O)n(Cc1nc(C)c3ccccc3n1)c(=O)n2C | -7.97% | –
7 | COc1cc(O)c2c(c1)C(=O)c1cc(C)cc(O)c1C2=O | -8.32% [at 16.1 µM] | –
8 | O=C(Nc1ccccc1Br)N[C@@H]1CCN(c2ccc(C(F)(F)F)cn2)C1 | – | 11.8 µM (active)
9 | C=C1C(=O)[C@@]23C(CC[C@@H]1[C@H]2O)[C@@]12CO[C@]3(O)[C@@H](O)[C@@H]1C(C)(C)CC[C@@H]2O (stereo not given in full) | – | 2.35 µM (active)
10 | CC(=O)c1ccc(S(=O)(=O)NC(=O)NC2CCCCC2)cc1 | 4.27% | –
11 | CC1(C)CCC(CN2CCN(c3ccc(C(=O)NS(=O)(=O)c4ccc(NCC5CCOCC5)c([N+](=O)[O-])c4)c(Oc4cnc5[nH]ccc5c4)c3)CC2)=C(c2ccc(Cl)cc2)C1 | – | 14.8 µM (active)
12 | O=c1cc(N2CCOCC2)oc2c(-c3cccc4c3sc3ccccc34)cccc12 | – | 18.7 µM (active)
13 | O=c1cc(-c2ccccc2)oc2cc(O)c(O)c(O)c12 | -4.4% | –
14 | O=C(OCC#CCSc1nnc(-c2cccc3ccccc23)o1)c1cc2ccccc2s1 | -7.29% | –
15 | O=C1C[C@@H](c2ccc(O)cc2)Oc2cc(O)cc(O)c21 | -12.3% | –
16 | NC1CCC(Nc2nc(Nc3ccc(C(=O)N4CCCCC4)cc3)c3ncn(-c4cccc(F)c4)c3n2)CC1 (stereo not given) | -4.47% | –
17 | Cc1cc(OCCCc2c(C(=O)O)n(Cc3cccnc3)c3c(-c4c(COc5ccc(N6CCN([S+](C)(=O)[O-])CC6)cc5)nn(C)c4C)cccc23)cc(C)c1Cl | – | 18.7 µM (active)
18 | CC(=O)OC1C(C)OC(Oc2c(-c3ccc(O)cc3)oc3cc(O)cc(O)c3c2=O)C(O)C1OC(C)=O (stereo not given) | -19.8% | –
19 | CCN(CC)CCOC(=O)c1ccc(N)cc1 | 7.96% | –
20 | CCC(CC)[C@H](NC(C)=O)[C@@H]1[C@H](O)[C@@H](C(=O)O)C[C@@H]1N=C(N)N | 2.6% | –

Row | SMILES | activity change, negative = cytotoxic | Potency
21 | CC(C)(C)c1ccc(C(O)CCCN2CCC(C(O)(c3ccccc3)c3ccccc3)CC2)cc1 (stereo not given) | 4.75% | –
22 | COc1cc2ncnc(-n3nc(-c4ccccn4)nc3N)c2cc1OC | – | 18.7 µM (active)
23 | COC1CCC(N(C(=O)C2CCC(C)CC2)c2cc(C3=CCCCC3)sc2C(=O)O)CC1 (stereo not given) | -6.24% | –
24 | Cc1cccc(C)c1OCC(C)N (stereo not given) | 0.012% | –
25 | CCn1cc(C(=O)O)c(=O)c2ccc(C)nc21 | – | inactive
26 | Cc1ccc(C(=O)Nc2cccc(C(F)(F)F)c2)cc1Nc1nc(-c2cccnc2)nc2c1cnn2C | – | 14.8 µM (active)
27 | Cc1ccc(F)c(NC(=O)Nc2ccc(-c3cccc4[nH]nc(N)c34)cc2)c1 | – | 23.5 µM (active)
28 | CO[C@H]1C[C@@H]2CC[C@@H](C)[C@@](O)(O2)C(=O)C(=O)N2CCCC[C@@H]2C(=O)O[C@H]([C@@H](C)C[C@@H]2CC[C@H](O)[C@H](OC)C2)CC(=O)[C@H](C)C=C(C)[C@@H](O)[C@@H](OC)C(=O)[C@H](C)C[C@H](C)C=CC=CC=C1C | -23.1% | –
29 | NC(=O)NN=Cc1ccc([N+](=O)[O-])o1 | -7.12% | –
30 | N[C@H](CSC(c1ccccc1)(c1ccccc1)c1ccccc1)C(=O)O | – | 18.7 µM (active)
31 | C[C@H]1[C@H](NC(=O)C(=NOC(C)(C)C(=O)O)c2csc(N)n2)C(=O)N1S(=O)(=O)O | 3.41% | –
32 | O=C(O)C(O)Cc1ccc(O)c(O)c1 (stereo not given) | -12.3% | –
33 | O=C(O)c1cc(O)c2c(c1)C(=O)c1cccc(O)c1C2=O | -13% [at 92.7 µM] | –
34 | CCN1CCC[C@H]1CNC(=O)c1cc(S(N)(=O)=O)ccc1OC | 9.41% | –
35 | COc1ccc2c(Oc3ccc(NC(=O)c4c(C)n(CC(C)(C)O)n(-c5ccccc5)c4=O)nc3)ccnc2c1 | -16.4% | –
36 | C[N+](C)(C)CC(=O)O | -6.1% | –
37 | O=C1Nc2ccc(Cl)cc2C(C#CC2CC2)(C(F)(F)F)O1 (stereo not given) | – | 29.6 µM (active)
38 | CC[C@]1(O)C[C@@H]2CN(CCc3c([nH]c4ccccc34)[C@@](C(=O)OC)(c3cc4c(cc3OC)N(C)[C@H]3[C@@](O)(C(=O)OC)[C@H](OC(C)=O)[C@]5(CC)C=CCN6CC[C@]43[C@@H]65)C2)C1 | – | 26.6 nM (active) and 133 nM (active)
39 | CC(=O)Nc1ccc([C@H](C)C(=O)Nc2ncc(C(C)C)s2)cc1 | – | 1.48 µM (active)
40 | COc1ccc2cc(-c3nc(-c4ccc(S(C)=O)cc4)[nH]c3-c3ccncc3)ccc2c1 (stereo not given) | -18.3% | –
